# Rows were chosen to be rich in hits. Some 11% of all compounds tested hit in one or more screens of this group.
# BAZ2B inh: inhibitors of human BAZ2B bromodomain. Q9UIF8. AlphaScreen BAZ2B-H3K14Ac peptide displacement. Potency, µM (highest dose often 114 µM), for the others: top-dose activity change, negative = inhibition, usual class: inhibitors. 360,000 tested, 4.4% active; note: % is set by controls: 0 for no effect and ±100 for the full control effect; nearly all actives have a fitted effect of over 60% in size
#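 AlphaScreen displacement of biotin-H3(5-23)K14Ac peptide (50 nM final) from BAZ2B (50 nM final) in PBS pH 7.4, 0.01% Tween-20; complex preformed 30 min RT, then compounds (top 110 uM) 30 min RT, beads 20 min dark.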
# VDR inh: blocks the human vitamin D receptor. VDR-SRC2-3 peptide fluorescence polarization, 2 h. 400,000 tested, 0.93% active. AID 504847. P11473. Potency, µM, for inactives: max response, negative = inhibition, most hits filed as inhibitors; note: % is set by controls: 0 for no effect and ±100 for the full control effect
# Target sequence (P11473 whole entry, looked up): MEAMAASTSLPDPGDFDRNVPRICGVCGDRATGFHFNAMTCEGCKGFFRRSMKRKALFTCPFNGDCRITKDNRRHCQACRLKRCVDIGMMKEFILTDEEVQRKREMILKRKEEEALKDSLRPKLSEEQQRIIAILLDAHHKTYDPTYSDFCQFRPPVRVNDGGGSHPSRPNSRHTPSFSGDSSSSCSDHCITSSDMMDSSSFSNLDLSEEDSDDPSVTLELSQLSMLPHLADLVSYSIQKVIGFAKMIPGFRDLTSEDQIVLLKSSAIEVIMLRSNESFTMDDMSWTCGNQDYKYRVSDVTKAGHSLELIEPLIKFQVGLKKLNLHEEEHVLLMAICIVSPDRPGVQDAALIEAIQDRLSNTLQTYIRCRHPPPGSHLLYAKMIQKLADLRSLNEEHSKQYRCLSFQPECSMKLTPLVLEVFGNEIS
#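 Fluorescence polarization assay of small-molecule disruption of VDR binding to coregulator peptide SRC2-3. Compounds and controls pin-transferred, then read after 2 h incubation at ambient room temperature.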
# JMJD2A Tudor: inhibitors of human JMJD2A Tudor domain | AlphaScreen JMJD2A-Tudor / H3K4me3 peptide binding | Potency, µM (series often up to 114 µM), without a hit: top-dose activity change, negative = inhibition, actives largely listed as inhibitors | 390,000 tested, 4.4% active | AID 504339; note: % is set by controls: 0 for no effect and ±100 for the full control effect; nearly all actives have a fitted effect of over 50% in size
# PLK1 PBD inh: PLK1 (human) polo-box domain binding inhibition; P53350; Plk1 PBD binding of FITC phosphopeptide, fluorescence polarization; Potency, µM, for inactives: max response, negative = inhibition, hits mostly inhibitors; 360,000 tested, 2.8% active; note: series mostly up to about 57 µM; % is set by controls: 0 for no effect and ±100 for the full control effect; nearly all actives have a fitted effect of over 65% in size
# G9a block: inhibitors of human histone lysine methyltransferase G9a; Potency, µM (top dose mostly 102 µM), for inactives: at the highest dose activity, negative = inhibition, hits mostly inhibitors; AID 504332; G9a H3K9 monomethylation, AlphaScreen, 2 h; 350,000 tested, 8.8% active; note: % is set by controls: 0 for no effect and ±100 for the full control effect; nearly all actives have a fitted effect of over 75% in size
#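 G9a (20 nM) preincubated 15 min RT with compounds, then 500 nM biotinylated H3K9 peptide and 20 uM SAM added; 2 h RT reaction. Monomethyl-H3K9 product detected by AlphaScreen with anti-H3K9me1 antibody, streptavidin donor and anti-rabbit IgG acceptor beads.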
# HP1b chromo inh: blocks HP1-beta chromodomain binding to methylated histone tails; Potency, µM (doses to about 114 µM), for the others: at the top dose activity change, negative = inhibition, most hits filed as inhibitors; AlphaScreen HP1-beta / biotin-H3K9me3 peptide binding; 390,000 tested, 0.56% active; note: nearly all actives have a fitted effect of over 70% in size
#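 Compound inhibition of the preformed complex between 50 nM HP1-beta and 50 nM biotinylated H3K9me3 peptide was read by AlphaScreen. Buffer was PBS pH 7.4 with 0.01% Tween-20. Incubations ran 30 min at room temperature, with 10 ug/mL donor/acceptor beads.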
# * marks the source's active call; other numbers are inactive results; ? = inconclusive; . = no result shown; [ ] = dose if it differs, or a comment. Calls come from the whole dose curve; as a rule, active = well fitted curve in the direction sought with a large enough effect; inconclusive = small, poorly fitted or top-dose-only effect, or another doubt; inactive = no such curve, though single readings can be large; an effect the other way counts as inactive or inconclusive. Potency is the fitted concentration of half-maximal effect.
SMILES,BAZ2B inh,VDR inh,JMJD2A Tudor,PLK1 PBD inh,G9a block,HP1b chromo inh
COc1ccc(C2/C(=C(/O)c3ccc4c(c3)CC(C)O4)C(=O)C(=O)N2CCN2CCOCC2)cc1 (configuration not stated),-2.6%,-0.1%,-16.4%,-11.5%,44.7µM*,7.6%
CCC(C(=O)O)N1C(=O)/C(=C/C(C)=C/c2ccccc2)SC1=S (configuration not stated),?,?,?,23.8µM*,?,?
COC(=O)c1c(NC(=O)COc2ccc(Cl)cc2C)sc2c1CCCCC2,-10.0%,?,-9.2%,.,7.94µM*,-16.6%
O=C1ON=C(c2ccccc2[N+](=O)[O-])/C1=C/c1cccc([N+](=O)[O-])c1O,-2.5%,-8.5%,?,?,1µM*,29.7%
COc1ccccc1C1CCN(C(=O)c2ccc(Cl)cc2)CC1,-11.9%,-19.9%,1.4%,2.6%,39.8%,45.4%
COCCn1c(-c2ccc(OC)cc2)cnc1SCC(=O)Nc1cc(C)on1,-10.7%,-2.2%,-17.6%,-9.8%,79.4µM*,23.6%
COc1ccc(COC(=O)c2sc3nc4n(c(=O)c3c2C)CCC4)cc1,5.8%,-13.5%,-7.9%,1.8%,-32.8%,6.7%
O=C(O)c1cccc2c1-c1ccccc1/C2=N\Nc1ccccc1,-31.4%,-17.7%,?,37.7µM*,50.1µM*,21.8%
Cc1nn(CCC(=O)N2CCN(c3ccccc3F)CC2)c(C)c1S(=O)(=O)N1CCCC1,-7.1%,-5.9%,-17.2%,.,18.5%[59 µM],29.2%
Clc1ccccc1CSc1nnc(-c2cccnc2)n1Cc1ccco1,-6.2%,-22.9%,?,-9.2%,?,23.1%
COc1ccc(-n2nc3c(c2NC(=O)c2cc4ccccc4o2)CS(=O)(=O)C3)cc1,-13.0%,-2.9%,-14.6%,-8.5%,.,7.6%
COC(=O)n1c(=S)oc2cc(Cl)ccc21,-3.7%,.,.,.,2.51µM*,.
COc1ccc(/C(O)=C2/C(=O)C(=O)N(CC3CCCO3)C2c2cccc(OC)c2)cc1 (configuration not stated),-12.5%,4.6%,-34.3%,-0.3%,-35.4%[59 µM],23.4%
C=CCc1ccc(OCCCCNC2CCCC2)c(OC)c1,56.2µM*,-0.6%,?,2.2%,12.6µM*,?
O=C(Nc1ccc(F)cc1)c1oc2ccccc2c1NC(=O)C1CCCCC1,-11.3%,-4.1%,-8.3%,.,-32.8%[59 µM],46.5%
CCS(=O)(=O)c1ncc(Cl)c(C(=O)Nc2ccc(C)cc2)n1,?,15.8µM*,-7.5%,?,.,25.0%
O=C(O)CSc1nnc(CNc2ccc(F)cc2)n1-c1ccccc1,79.4µM*,-10.4%,-16.1%,-3.9%,-127.9%,74.1%
COc1ccc(N2CCN(C(=O)COC(=O)CCc3ccccc3OC)CC2)cc1,-31.8%,12.3%,-24.5%,2.1%,11.2µM*,-9.4%
O=C(O)c1ccc(N2Cc3ccccc3C2)cc1O,?,-0.7%,?,?,8.91µM*,1.1%
CC(C)CCNC(=O)CN1C(=O)CSc2ccc(S(=O)(=O)N3CCCCC3)cc21,3.0%,-8.8%,-27.8%,.,-0.6%[59 µM],16.3%
COc1cccc(N2CCN(c3ccc4nnc(CCC(=O)Nc5cccc(C(C)=O)c5)n4n3)CC2)c1,-10.5%,?,15.8µM*,21.2µM*,10.5%[59 µM],6.8%
Cc1nc(N)sc1-c1csc(NCc2ccccc2)n1,31.6µM*,-19.4%,?,-29.5%,10µM*,-48.7%
O=C(NC1CCCCC1)N(CCO)Cc1cc2cc3c(cc2[nH]c1=O)OCCO3,-4.4%,0.1%,9.5%,4.1%,-22.5%[59 µM],24.8%
Cc1cc(C(=O)COc2cc(F)ccc2[N+](=O)[O-])c(C)n1C1CC1,?,8.8%,?,-6.7%,35.5µM*,-6.5%
O=C(Nc1ccccc1N1CCCC1)c1cc(Cl)ccc1Cl,-21.0%,-9.6%,-14.3%,3.7%,.,22.9%
Cc1oc2c(Cl)c(Cl)c(O)c(CN(C)C)c2c1C(=O)c1ccc(Cl)cc1,44.7µM*,-12.2%,?,-0.3%,?,-5.1%
O=C(NN=Cc1cc(Cl)ccc1[N+](=O)[O-])c1cccc2ccccc12,.,-17.6%,-4.2%,1.4%,.,37.1%

# Screening results deposited in PubChem by National Center for Advancing Translational Sciences (NCATS).
